Consider 13 compounds from PubChem BioAssay (NCI).

Compounds without any hit were thinned out: in the full panel of roughly 83,000, 20% have a hit.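 The endpoint reported here, percent growth, reads 100 for growth as untreated, 0 for no net growth and -100 for all cells dead.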 A number with no mark means an inactive call. Active and inactive are the calls of the source. Rule for the calls: active = growth percent below 10; inactive = the rest.

The assay has as its system HL-60(TB) leukemia. Put plainly: NCI-60 one-dose screen, 48 h (100 = growth as untreated, 0 = no growth, -100 = all killed). The note with it: 10 µM unless noted.
As for `C[C@H]1[C@H]2[C@H]3CC[C@@H]4[C@@]5(C)C/C(=C/c6ccco6)C(=O)C(C)(C)[C@@H]5CC[C@@]4(C)[C@]3(C)CC[C@]23CO[C@]1(C)[C@@H](C(=O)/C=C\c1ccco1)C3`, the growth was 95.8%.

As to `CN(CCCNC(=O)Cc1ccc2ccc3cccc4ccc1c2c34)CCCNc1cc(-c2ccc3ccccc3c2)nc2ccccc12`, the growth is -60.1% (active).

Take `CC(C)(C)CC(C)(C)c1ccc(O)c(Cc2ccc(Cl)cc2Cl)c1`: the growth was -61.6% (active).

For the compound `Cc1[nH]c(C(=O)Nc2cccc(OC3CCNCC3)c2)c(Cl)c1Cl`, the growth was 54.9%.

`CC1(CO)CCCC1NCCNC1CCCC1(C)CO` (stereo not drawn): the growth is 95.2%.

As to `C=C[Si](OC(C)=O)(OC(C)=O)OC(C)=O`, the growth was 94.3%.

For `CCCc1cc2cc(-n3nc(C)c4c3CC(C)(C)CC4=O)cc(NC3CCC(O)CC3)c2c(=O)[nH]1` (stereo not drawn), the growth was 2.27% (active).

Consider `COC(=O)C1CCc2sc3ncnc(Nc4cn[nH]c4C(=O)Nc4ccc(CN5CCN(C)CC5)cc4)c3c21` (stereo not drawn), for which the growth was -28.8% (active).

In the case of `[N-]=[N+]=NCc1ncc(-c2ccc(C(F)(F)F)cc2)c(NC2CCCCCC2)n1`, the growth was 43.4% [50 µM].

As for `COc1ccc(-c2nc(-c3cn(C)c4ncccc34)cs2)cc1`, the growth is 13% [100 µM].

As to `Cc1nc2ccccc2c(/C=C/c2ccc(Br)cc2)c1C(=O)/C=C/c1ccccc1`, the growth was 2.74% (active).

`Nc1c(C(=O)Nc2cccc3c2OCCO3)sc2nc3c(cc12)C(=O)CCC3`: the growth was 12.4%.

Regarding `COc1ccc(NC(=O)c2sc3nc(C)c(C(=O)CCc4cccc(OC)c4)cc3c2N)cc1`, the growth was 34.6%.
